According to PubChem BioAssay (EPA / NIEHS):
Several values for one entry are separate records, joined by “and”; a condition that tells them apart may be missing. Equal values may be shown once. A structure can be active in one record and inactive in another. Activity calls are given as the source filed them. The calls were made as follows: active = hit-call score of the fitted dose curve at least 0.9, where 1 is the maximum; inactive = score below 0.9.

Columns and labels:
[1] = read-out: Transforming growth factor beta 1 (TGFb1), TGFB1 (gene 7040); test: BSK_KF3CT_TGFb1: BioMAP Diversity Plus: KF3CT Assay for Transforming growth factor beta 1 (TGFb1) Biomarker Activity (AID 2283072); conditions: primary human keratinocytes with fibroblasts; actives raise or lower the signal
How it was run: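 KF3CT co-culture (keratinocytes + fibroblasts), 24 h exposure → TGF-b1 ELISA → bidirectional fit, DMSO = baseline. Parallel SRB total-protein staining (0.1% SRB, 10% TCA fixation, 560 nm) for cytotoxicity.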

[2] = read-out: C-C motif chemokine 2 (Homo sapiens) (UniProt P13500); test: BSK_KF3CT_MCP1: BioMAP Diversity Plus: KF3CT Assay for Monocyte Chemoattractant Protein 1 (MCP1/CCL2) Biomarker Activity (AID 2283073); conditions: primary human keratinocytes with fibroblasts; actives raise or lower the signal
How it was run: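 ELISA read-out of MCP-1, 24 h post-dose, in primary human skin keratinocytes co-cultured with fibroblasts. Parallel SRB staining monitors cytotoxicity; changes fitted both directions relative to DMSO.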

[3] = read-out: Matrix Metallopeptidase 9 (MMP9), MMP9 (gene 4318); test: BSK_KF3CT_MMP9: BioMAP Diversity Plus: KF3CT Assay for Matrix Metallopeptidase 9 (MMP9) Biomarker Activity (AID 2283074); conditions: primary human keratinocytes with fibroblasts; actives raise or lower the signal
How it was run: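 Values come from bidirectional fitting relative to DMSO of MMP-9 levels, which were measured by ELISA. Measurements were taken 24 h after chemical dosing of a keratinocyte and foreskin fibroblast co-culture.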

[4] = read-out: urokinase plasminogen activator (uPA), PLAU (gene 5328); test: BSK_KF3CT_uPA: BioMAP Diversity Plus: KF3CT Assay for urokinase plasminogen activator (uPA) Biomarker Activity (AID 2283075); conditions: primary human keratinocytes with fibroblasts; actives raise or lower the signal
How it was run: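 Values derive from bidirectional fitting against DMSO controls. Keratinocyte/foreskin fibroblast co-cultures received chemical; 24 h later uPA was detected by ELISA, with SRB total-protein staining in parallel wells for overt cytotoxicity.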

CD40, CD40 (gene 958) [5] = test: BSK_LPS_CD40: BioMAP Diversity Plus: LPS Assay for CD40 Biomarker Activity (AID 2283076); conditions: primary human HUVEC with PBMC; actives raise or lower the signal
How it was run: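 In the LPS system of human endothelial cells with peripheral blood mononuclear cells, CD40 levels were read by ELISA 24 h post-treatment. Signal changes in either direction were fitted against the DMSO baseline, with parallel SRB protein staining.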

[6] = read-out: E-selectin (Homo sapiens) (UniProt P16581); test: BSK_LPS_Eselectin: BioMAP Diversity Plus: LPS Assay for Eselectin Biomarker Activity (AID 2283077); conditions: primary human HUVEC with PBMC; actives raise or lower the signal
How it was run: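 E-selectin ELISA on LPS-stimulated endothelial cell/PBMC co-cultures, read 24 h post-treatment; gains and losses fitted against DMSO. Parallel SRB staining (0.1% SRB after 10% TCA fixation, 560 nm) flags overt cytotoxicity.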

[7] = read-out: Interleukin-8 (IL8), CXCL8 (gene 3576); test: BSK_LPS_IL8: BioMAP Diversity Plus: LPS Assay for Interleukin-8 (IL8) Biomarker Activity (AID 2283078); conditions: primary human HUVEC with PBMC; actives raise or lower the signal
How it was run: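 ELISA read-out of IL-8 after 24 h chemical treatment of LPS-activated endothelial/PBMC human primary co-cultures. Changes either up or down relative to DMSO; overt cytotoxicity checked by sulforhodamine B staining in parallel wells.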

[8] = BSK_LPS_SRB: Viability Assessment in the BioMAP Diversity Plus: LPS Assay (AID 2283079); conditions: primary human HUVEC with PBMC;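 also: total protein by sulforhodamine B absorbance as a cytotoxicity measure; measured one day after compound addition; fitted in both directions against DMSO so loss or gain of signal counts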
How it was run: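 SRB viability endpoint: cells fixed with 10% TCA, stained with 0.1% SRB, read at 560 nm, 24 h post-dose. HUVEC/PBMC co-culture; signal change in either direction scored relative to DMSO.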

[9] = read-out: Monocyte Chemoattractant Protein-1 (MCP1), CCL2 (gene 6347); test: BSK_LPS_MCP1: BioMAP Diversity Plus: LPS Assay for Monocyte Chemoattractant Protein-1 (MCP1) Biomarker Activity (AID 2283081); conditions: primary human HUVEC with PBMC; actives raise or lower the signal;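 as to AC50: secreted MCP-1 protein quantified by ELISA in culture supernatant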
How it was run: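 Secreted MCP-1 read by ELISA at 24 h post-dosing in an LPS-activated co-culture of endothelial cells with peripheral blood mononuclear cells. Fits run in both directions, DMSO as baseline; parallel SRB staining tracks overt cytotoxicity.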

[10] = BSK_LPS_PGE2: BioMAP Diversity Plus: LPS Assay for Prostaglandin E2 (PGE2) Biomarker Activity (AID 2283082); conditions: primary human HUVEC with PBMC; actives raise or lower the signal;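 as to AC50: secreted prostaglandin E2 measured by ELISA in LPS-stimulated co-culture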
How it was run: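 Compounds were added to the LPS co-culture of endothelium and PBMC, and PGE2 was measured by ELISA after 24 h. Responses in either direction were fitted with DMSO as baseline.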

[11] = read-out: Macrophage colony-stimulating factor (MCSF), CSF1 (gene 1435); test: BSK_LPS_MCSF: BioMAP Diversity Plus: LPS Assay for Macrophage colony-stimulating factor (MCSF) Biomarker Activity (AID 2283083); conditions: primary human HUVEC with PBMC; actives raise or lower the signal
How it was run: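 Bidirectional fitting against DMSO was applied to M-CSF levels read by ELISA at 24 h post-dose. The system pairs human umbilical vein endothelium with peripheral blood mononuclear cells; parallel SRB staining tracked cytotoxicity.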

[12] = read-out: Tissue Factor, F3 (gene 2152); test: BSK_LPS_TissueFactor: BioMAP Diversity Plus: LPS Assay for Tissue Factor Biomarker Activity (AID 2283084); conditions: primary human HUVEC with PBMC; actives raise or lower the signal
How it was run: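 Compound was added to an endothelial cell/PBMC co-culture, and after 24 h tissue factor (CD142) was read by ELISA. Gain or loss of signal was fitted against a DMSO baseline, and parallel SRB staining (560 nm) tracked overt cytotoxicity.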

[13] = read-out: Tumor necrosis factor (Homo sapiens) (UniProt P01375); test: BSK_LPS_TNFa: BioMAP Diversity Plus: LPS Assay for Tumour Necrosis Factor alpha (TNFa) Biomarker Activity (AID 2283085); conditions: primary human HUVEC with PBMC; actives raise or lower the signal;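 as to AC50: TNFa protein level quantified by ELISA in the co-culture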
How it was run: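 Cells (umbilical vein endothelium plus peripheral blood mononuclear cells) were dosed with chemical, incubated 24 h, then TNFa was quantified by ELISA; values derive from bidirectional fitting with DMSO as baseline.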

[14] = read-out: Vascular cell adhesion molecule 1 (VCAM1), VCAM1 (gene 7412); test: BSK_LPS_VCAM1: BioMAP Diversity Plus: LPS Assay for Vascular cell adhesion molecule 1 (VCAM1) Biomarker Activity (AID 2283086); conditions: primary human HUVEC with PBMC; actives raise or lower the signal
How it was run: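 Cells are dosed in an LPS-stimulated endothelial/mononuclear co-culture and, after 24 h, VCAM-1 is quantified by ELISA. Activity in either direction is fitted relative to the DMSO negative control.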

CD38, CD38 (gene 952) = test: BSK_SAg_CD38: BioMAP Diversity Plus: SAg Assay for CD38 Biomarker Activity (AID 2283087); conditions: primary human HUVEC with PBMC; actives raise or lower the signal
How it was run: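 CD38 quantified by ELISA (fluorescence) in a superantigen-activated endothelial cell–PBMC co-culture at 24 h post-dose. Activity fitted in both directions relative to DMSO; parallel SRB and Alamar Blue cytotoxicity read-outs.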

CD40, CD40 (gene 958) [15] = test: BSK_SAg_CD40: BioMAP Diversity Plus: SAg Assay for CD40 Biomarker Activity (AID 2283088); conditions: primary human HUVEC with PBMC; actives raise or lower the signal
How it was run: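 CD40 is measured by fluorescence ELISA in an endothelial/PBMC primary human co-culture at 24 h post-dose. Fitting is bidirectional, DMSO baseline. Parallel SRB staining (560 nm) flags cytotoxicity.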

CD69, CD69 (gene 969) = test: BSK_SAg_CD69: BioMAP Diversity Plus: SAg Assay for CD69 Biomarker Activity (AID 2283089); conditions: primary human HUVEC with PBMC; actives raise or lower the signal
How it was run: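 ELISA, fluorescence read-out: CD69 on human umbilical vein endothelial cell + PBMC co-culture, 24 h post-dosing. Gain or loss of signal fitted bidirectionally against DMSO baseline.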

[16] = read-out: Monocyte Chemoattractant Protein-1 (MCP1), CCL2 (gene 6347); test: BSK_SAg_MCP1: BioMAP Diversity Plus: SAg Assay for Monocyte Chemoattractant Protein-1 (MCP1) Biomarker Activity (AID 2283090); conditions: primary human HUVEC with PBMC; actives raise or lower the signal
How it was run: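 Values derive from bidirectional fitting of ELISA-measured MCP1 against DMSO controls. Readings were taken 24 h after dosing human vascular endothelial cells co-cultured with peripheral blood mononuclear cells under superantigen stimulation.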

[17] = read-out: E-selectin (Homo sapiens) (UniProt P16581); test: BSK_SAg_Eselectin: BioMAP Diversity Plus: SAg Assay for Eselectin Biomarker Activity (AID 2283091); conditions: primary human HUVEC with PBMC; actives raise or lower the signal
How it was run: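 Cell-surface E-selectin is read by ELISA at 24 h in the SAg co-culture of HUVEC and PBMC. Curves are fitted in both directions relative to DMSO. Parallel SRB total-protein staining tracks overt toxicity.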

[18] = read-out: Interleukin-1 alpha (IL1a), IL1A (gene 3552); test: BSK_LPS_IL1a: BioMAP Diversity Plus: LPS Assay for Interleukin-1 alpha (IL1a) Biomarker Activity (AID 2283080); conditions: primary human HUVEC with PBMC; actives raise or lower the signal
How it was run: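 Readout is IL-1a level by ELISA, 24 h post-dose, fitted as gain or loss relative to DMSO. System: LPS-activated human primary co-culture of vascular endothelium and peripheral blood mononuclear cells, with parallel SRB total-protein cytotoxicity.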

Measured: AC50

Chain of E-selectin (Homo sapiens) (P16581 whole entry, looked up): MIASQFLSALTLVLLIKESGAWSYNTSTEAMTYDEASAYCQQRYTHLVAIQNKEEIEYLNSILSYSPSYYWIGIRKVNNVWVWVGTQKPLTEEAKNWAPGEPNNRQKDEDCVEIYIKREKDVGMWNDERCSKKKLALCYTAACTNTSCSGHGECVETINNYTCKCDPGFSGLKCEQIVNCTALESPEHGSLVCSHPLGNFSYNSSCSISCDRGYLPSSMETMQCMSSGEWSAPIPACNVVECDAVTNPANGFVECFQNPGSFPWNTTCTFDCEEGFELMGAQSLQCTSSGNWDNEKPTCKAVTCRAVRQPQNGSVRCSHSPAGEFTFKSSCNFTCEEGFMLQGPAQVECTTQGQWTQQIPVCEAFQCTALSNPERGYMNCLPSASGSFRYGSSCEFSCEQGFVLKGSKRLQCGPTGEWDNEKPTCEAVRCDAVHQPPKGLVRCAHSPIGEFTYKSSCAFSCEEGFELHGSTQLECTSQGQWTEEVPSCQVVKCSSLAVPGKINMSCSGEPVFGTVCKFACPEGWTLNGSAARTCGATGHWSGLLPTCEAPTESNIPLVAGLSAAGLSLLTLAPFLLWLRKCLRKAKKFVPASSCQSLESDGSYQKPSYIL
Chain of Tumor necrosis factor (Homo sapiens) (P01375 whole entry, looked up): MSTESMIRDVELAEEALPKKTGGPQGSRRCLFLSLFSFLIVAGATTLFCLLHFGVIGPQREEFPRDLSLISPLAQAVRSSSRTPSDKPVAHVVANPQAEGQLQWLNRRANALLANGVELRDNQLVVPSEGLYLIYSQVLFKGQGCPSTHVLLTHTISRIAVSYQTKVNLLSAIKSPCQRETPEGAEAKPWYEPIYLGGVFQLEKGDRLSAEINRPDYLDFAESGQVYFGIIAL

CCOC(=O)C(C)Oc1ccc(Oc2cnc3cc(Cl)ccc3n2)cc1 (configuration not stated)
active: [10] 13.1 µM
not listed: [18]
inactive: all other assays above

CC(C)(c1ccc(O)cc1)c1ccc(O)cc1
active: [10] 16.6 µM and 10.3 µM and 11.1 µM | [13] 2.8 µM | [14] 25.5 µM and 27 µM and 20 µM | CD38, CD38 (gene 952) 13.8 µM | CD40, CD40 (gene 958) [15] 20.3 µM and 5.31 µM | [16] 20 µM | [17] 24.9 µM
inactive: [1] | [2] | [3] | [4] | CD40, CD40 (gene 958) [5] | [6] | [7] | [18] | [9] | [10] | [11] | [12] | [13] | [14] | CD38, CD38 (gene 952) | CD40, CD40 (gene 958) [15] | CD69, CD69 (gene 969) | [16] | [17]

COc1nc(C)nc(NC(=O)NS(=O)(=O)c2ccccc2OCCCl)n1
inactive: all assays above

CCCOC(=O)c1ccc(C(=O)OCCC)nc1
active: [9] 1.84 µM | CD38, CD38 (gene 952) 0.624 µM | CD40, CD40 (gene 958) [15] 3.09 µM
not listed: [18]
inactive: all other assays above

c1ccc(Nc2ccccc2)cc1
active: [10] 3.51 µM | [13] 13 µM
not listed: [8]
inactive: all other assays above

COC(=O)c1ccccc1C(=O)O
active: [2] 0.726 µM | CD40, CD40 (gene 958) [15] 6.97 µM | [17] 5.96 µM
not listed: [8]
inactive: all other assays above
